Inconclusive results are not listed. Where a call stands in place of a potency, no number is given. Activity calls are given as the source filed them. Calls come from the whole dose curve; as a rule, active = well fitted cell-killing curve with a large enough effect in the repeat runs; inconclusive = weak or mixed curves, or effect the other way; inactive = no such curve, though single readings can be large or run the other way.
Potency is the fitted concentration of half-maximal effect.

The nature of this assay: qHTS assay to identify small molecule antagonists of the vitamin D receptor (VDR) signaling pathway - cell viability counter screen (AID 743225). Note: nearly all actives have a fitted effect of over 50% in size. Particulars: VDR-bla HEK293T viability, CellTiter-Glo luminescence, 16 h; series mostly up to 61 µM. An excerpt:
U.S. Tox21 Program National Center for Advancing Translational Sciences [NCATS] NIH Chemical Genomics Center [NCGC] U.S. Environmental Protection Agency [EPA] National Institutes of Environmental Health Sciences [NIEHS] National Toxicology Program [NTP] U.S. Food and Drug Administration [FDA] Tox21 Assay Overview: The vitamin D receptor (VDR), a member of nuclear hormone receptor superfamily, plays a critical role in calcium homeostasis and bone metabolism. It is also involved in cell differentiation and growth, and thrombogenicity. To identify the compounds that inhibit VDR signaling, the VDR-UAS-bla HEK 293T cell line (Invitrogen, Carlsbad, CA, USA) containing a beta-lactamase reporter gene under the control of an upstream activator sequence (UAS) was used to screen the Tox21 10K compound library. The cytotoxicity of the Tox21 compound library against the VDR-bla cell line was tested in parallel by measuring the cell viability using CellTiter-Glo assay (Promega, Madison, WI) in the same wells.
Tox21 Assay Protocol Summary: VDR-bla cells were dispensed at 2,000 cells/5 uL of assay medium per well into black wall/clear-bottom 1536-well plates using a Multidrop Combi (Thermo Fisher Scientific, Waltham, MA) dispenser. After the assay plates were incubated at a 37C and 5% CO2 for 4 h, 23 nL of compounds dissolved in DMSO, positive controls or DMSO only was transferred to the assay plate by a Pintool station (Kalypsys, San Diego, CA), followed by addition of 1 uL of 1-alpha, 25-Dihydroxy Vitamin D3 (3 nM, final concentration in the wells) using a Bioraptr Flying Reagent Dispenser (FRD) workstation (Beckman Coulter, Indianapolis, IN). The plates were incubated at 37C and 5% CO2 for 16 h, and then 1 uL of LiveBLAzerTM B/G FRET substrate was added using a Bioraptr FRD. The plates were incubated at room temperature for 2 h and fluorescence intensity was measured by an Envision plate reader (PerkinElmer, Shelton, CT). For cell viability readout that measures cytotoxicity, 3 ul/well of CellTiter-Glo reagent was added into the assay plates using a Bioraptr FRD. After 30 min incubation at room temperature, the luminescence intensity in the plates was measured using a ViewLux plate reader (PerkinElmer).
For orientation: In qHTS, concentration-response curves come from the screen itself.
For the compound `CN1CC(=O)NC1=N`, the Potency entry was “inactive”.
With `CC(=O)Nc1c(I)cc(I)c(C(=O)O)c1I`, the Potency entry is “inactive”.
Same read-out and setting: to `CCn1nc(C(=O)O)c(=O)c2cc3c(cc21)OCO3` belongs “inactive”; to `NC(=O)c1cn(Cc2c(F)cccc2F)nn1`, “inactive”.
The same measure, in the same setting: to `CC(C)(c1ccc(O)cc1)c1ccc(O)cc1` belongs “inactive”.
The same measure, in the same setting: to `O=C1OC(=O)C2CCCCC12` (stereo not given) belongs “inactive”; to `CCCCC(CC)COC(=O)c1ccccc1O` (stereo not given), “inactive”.
`CC(=O)CC(C)(C)C1CCCCC1`: the Potency entry is “inactive”.
Still for that read-out and setting: next, `NC(=O)COCCN1CCN(C(c2ccccc2)c2ccc(Cl)cc2)CC1` (stereo not given): “inactive”.
On to `CCO/C([O-])=N/c1c[n+](N2CCOCC2)no1`, for which the Potency entry was “inactive”.
Still for that read-out and setting: next, `Cc1c(O)cccc1O`: “inactive”; `CC(=O)c1ccccc1O`: “inactive”.
Consider `C=C(C)CS(=O)(=O)O`, for which the Potency result was “inactive”.
The same measure, in the same setting: next, `O=C(O)c1ccccc1OP(=O)(O)O`: “inactive”.
Turning to `CCC(C)S` (stereo not given), the viability change, negative = cytotoxic is 1.2% [at 3.11 µM] (inactive).
Turning to `O=c1[nH]c(=O)n([C@H]2C[C@H](O)[C@@H](CO)O2)cc1I`, the Potency entry was “inactive”.
Regarding `COCCCOCCCOC`, the Potency entry was “inactive”.
The same measure, in the same setting: next, `Cn1c(N)c(N=O)c(=O)n(C)c1=O`: “inactive”; `C/C=C(\C)C#N`: “inactive”.
Regarding `O=C[C@H](O)[C@@H](O)[C@H](O)[C@H](O)CO`, the Potency result is “inactive”.
For the compound `O=C1NC(=O)[C@@]2(CCOc3ccc(F)cc32)N1`, the Potency result is “inactive”.
Turning to `CN1N=C(C(N)=O)CCC1=O`, the Potency result is “inactive”.
`CC(=O)OC/C=C(\C)CC/C=C(\C)CCC=C(C)C`: the Potency result is “inactive”.
For `CCN(CC)CCNC(=O)c1cc(S(C)(=O)=O)ccc1OC`, the Potency entry is “inactive”.
Take `CN(C)CCCN1c2ccccc2CCc2ccc(Cl)cc21`: the Potency is 38.9 µM (active).
On the same count and under the same terms, to `O=C(CCCN1CCC(O)(c2cccc(C(F)(F)F)c2)CC1)c1ccc(F)cc1` belongs “inactive”; to `CN1C(=O)N(C)C(O)C1O` (stereo not given), “inactive”; to `COC(=O)C1=C(C)NC(C)=C(C(=O)OC)C1c1ccccc1[N+](=O)[O-]`, “inactive”.
On to `CC(C)(O)C(=O)c1ccccc1`, for which the Potency result was “inactive”.
Turning to `N=C(N)c1ccc(OCCCOc2ccc(C(=N)N)cc2)cc1`, the Potency entry is “inactive”.
Same read-out and setting: to `Cc1cccn2c(=O)c(-c3nnn[nH]3)cnc12` belongs “inactive”; to `CN(C(=O)c1c(O)c2ccccc2n(C)c1=O)c1ccccc1`, “inactive”.
Turning to `CC/C=C\CCOC(C)=O`, the Potency entry is “inactive”.
`CCN1CCC[C@H]1CNC(=O)c1c(O)c(Cl)cc(Cl)c1OC`: the Potency entry was “inactive”.
The same measure, in the same setting: to `Oc1ccc(C2CNCCc3c2cc(O)c(O)c3Cl)cc1` (stereo not given) belongs “inactive”; to `CCCCCSCCCCC`, “inactive”; to `CC(C)CCCC(C)N` (stereo not given), “inactive”.
For `CC/C=C\CC/C=C/C(OCC)OCC`, the Potency result was “inactive”.
Consider `Cn1cc(S(C)=O)c(=O)c2ccc(F)cc21` (stereo not given), for which the Potency result was “inactive”.
Still for that read-out and setting: next, `Nc1cc(=O)[nH]c(N)n1`: “inactive”.

The record behind these values is PubChem BioAssay (Tox21).
